Here are results for 22 molecules from PubChem BioAssay (Tox21).

Records with an inconclusive call do not appear. Active and inactive are the calls of the source. Calls come from the whole dose curve; as a rule, active = well fitted curve in the direction sought with a large enough effect in the repeat runs; inconclusive = weak or mixed curves; inactive = no such curve, though single readings can be large; an effect the other way counts as inactive or inconclusive.

The nature of test [1]: qHTS RealTime-Glo MT Cell Viability Assay in HEK293 cells - 0 hour (AID 1224880). Note: top concentration of the series differs between compounds; nearly all actives have a fitted effect of over 45% in size. Put shortly: (§1)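 Cells were seeded together with NanoLuc luciferase and a prosubstrate that viable cells reduce to a luciferase substrate. After a 5 h incubation at 37 C/5% CO2, compounds were added and luminescence was measured repeatedly during 40 h of treatment.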
Test [2] can be described thus: A CellTox Green Cytotoxicity Assay to monitor cytotoxicity in HepG2 cells - 0 hour (AID 1224882). Note: nearly all actives have a fitted effect of over 35% in size. Put shortly: (§2)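 Read-out is fluorescence of a cyanine dye excluded from live cells that stains DNA of dead HepG2 cells, with signal proportional to cytotoxicity. Plates were read at 0, 8, 16, 24, 32 and 40 h after compound addition.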
A short description of test [3]: qHTS RealTime-Glo MT Cell Viability Assay in HEK293 cells - 8 hour (AID 1224887). Note: nearly all actives have a fitted effect of over 50% in size. Note: potency is the fitted concentration of half-maximal effect. Put shortly:
as §1

The nature of test [4]: A CellTox Green Cytotoxicity Assay to monitor cytotoxicity in HEK293 cells - 8 hour (AID 1224884). Note: nearly all actives have a fitted effect of over 35% in size. Note: potency is the fitted concentration of half-maximal effect. Put shortly: (§3)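 Nonlytic real-time cytotoxicity: HEK293 + CellTox Green reagent plated, 5 h preincubation, pintool compound addition (23 nL in DMSO), 37 C for 40 h, fluorescence measured at successive time points.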
Test [5] in a line: qHTS RealTime-Glo MT Cell Viability Assay in HepG2 cells - 16 hour (AID 1224885). Note: nearly all actives have a fitted effect of over 50% in size. Note: potency is the fitted concentration of half-maximal effect. The method in brief:
(§4)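 Real-time, nonlytic viability: 600 HepG2 cells/well mixed with NanoLuc enzyme plus prosubstrate; 5 h settle, compound (DMSO) added by pintool; luminescence monitored over 40 h at 37 C.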

Test [6] in a line: A CellTox Green Cytotoxicity Assay to monitor cytotoxicity in HEK293 cells - 16 hour (AID 1224888). Note: nearly all actives have a fitted effect of over 35% in size. Note: potency is the fitted concentration of half-maximal effect. The method in brief: as §3
A short description of test [7]: qHTS RealTime-Glo MT Cell Viability Assay in HepG2 cells - 0 hour (AID 1224889). Note: nearly all actives have a fitted effect of over 50% in size. Note: potency is the fitted concentration of half-maximal effect. The method in brief: as §4
Test [8] is described as follows: A CellTox Green Cytotoxicity Assay to monitor cytotoxicity in HEK293 cells - 32 hour (AID 1224881). Note: nearly all actives have a fitted effect of over 40% in size. Note: potency is the fitted concentration of half-maximal effect. The method in brief:
as §3

The nature of test [9]: A CellTox Green Cytotoxicity Assay to monitor cytotoxicity in HepG2 cells - 32 hour (AID 1224883). Note: nearly all actives have a fitted effect of over 50% in size. Note: potency is the fitted concentration of half-maximal effect. The method in brief:
as §2

Test [10] can be described thus: qHTS RealTime-Glo MT Cell Viability Assay in HEK293 cells - 24 hour (AID 1224886). Note: nearly all actives have a fitted effect of over 50% in size. Note: potency is the fitted concentration of half-maximal effect. Put shortly: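 Cells + reagent dispensed (600 cells/well, HEK293) → 5 h at 37 C/5% CO2 → 23 nL compound in DMSO pinned → 40 h at 37 C → luminescence read at 0, 8, 16, 24, 32, 40 h.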

Consider `NC(=O)CI`, for which the Potency entry in test [1], in [2] and in test [3] was “inactive” each time.

With `CC[C@H]1C[C@H]2[C@@H]3CCC4=CC(=O)CC[C@@H]4[C@H]3CC[C@]2(C)[C@H]1O`, the Potency result in test [1], in [2], in test [4], in test [5], in test [3] and in test [6] was “inactive” each time. Moreover, the Potency entry in test [7] was “inactive”.

As for `CCCN(CCC)c1c([N+](=O)[O-])cc(S(C)(=O)=O)cc1[N+](=O)[O-]`, the Potency result in test [8], in test [2], in [9], in test [4], in [5] and in test [6] was “inactive” in each case. In addition, the Potency result in test [7] was “inactive”. For the same molecule, the Potency in [10] and in test [3] was 13.8 µM (active) each time.

Consider `CCCCC(O)(Cn1cncn1)c1ccc(Cl)cc1Cl` (stereo not given), for which the Potency result in test [1] and in [2] was “inactive” each time. The Potency was 48.9 µM (active) in [9], 43.6 µM (active) in [10], 43.6 µM (active) in test [3] and 24.5 µM (active) in test [7].

`IC(I)=C(I)I`: the Potency in test [8] is 54.9 µM (active); in test [9] it was 13.8 µM (active); in [4] it was 54.9 µM (active); in test [5], 0.776 µM (active); in test [10] it was 6.92 µM (active); in [3], 17.4 µM (active). For the same molecule, the Potency in test [6] is 54.9 µM (active). Further, the Potency result in [2] is “inactive”.

As for `CCOP(=O)(OCC)O/C(=C/Cl)c1ccc(Cl)cc1Cl`, the Potency entry in test [8], in [2], in test [9], in test [4], in test [5] and in test [6] was “inactive” each time. For the same molecule, the Potency result in [7] was “inactive”. Besides, the Potency in [10] is 24.5 µM (active).

As for `O=C(O)C(F)(F)C(F)(F)C(F)(F)C(F)(F)C(F)(F)C(F)(F)C(F)(F)C(F)(F)C(F)(F)F`, the Potency entry in [8], in [2], in test [9], in [4], in test [5] and in [10] was “inactive” in each case. Moreover, the Potency result in [3], in test [6] and in test [7] was “inactive” in each case.

Consider `Cc1ccccc1C(=O)Nc1cccc(OC(C)C)c1`, for which the Potency entry in [1], in test [2], in test [5], in test [3], in [6] and in test [7] was “inactive” throughout.

Consider `CCO[C@H]1O[C@@H]2OC3(C)CC[C@H]4[C@H](C)CC[C@@H]([C@H]1C)[C@@]24OO3`, for which the Potency entry in [8], in test [2], in [9], in test [4], in [5] and in test [10] was “inactive” throughout. Besides, the Potency entry in [3], in test [6] and in test [7] was “inactive” in each case.

As for `O=S1OC[C@@H]2[C@H](CO1)[C@]1(Cl)C(Cl)=C(Cl)[C@@]2(Cl)C1(Cl)Cl` (stereo not given in full), the Potency entry in test [1], in [2] and in test [7] was “inactive” each time.

Turning to `CC1(C)CCC(Cc2ccc(Cl)cc2)C1(O)Cn1cncn1` (stereo not given), the Potency entry in test [1], in [2], in test [4], in test [6] and in [7] was “inactive” each time. In [10], the Potency was 24.5 µM (active).

For the molecule `CCN(C)N=O`, the Potency result in [8], in [2], in [9], in [4], in [5] and in test [10] was “inactive” in each case. Further, the Potency entry in test [3], in test [6] and in test [7] was “inactive” throughout.

For the molecule `ClP(Cl)(Cl)(Cl)Cl`, the Potency entry in test [1], in [2], in test [4], in test [3] and in [6] was “inactive” each time.

`COC(C)(C)CCC[C@H](C)C/C=C/C(C)=C/C(=O)OC(C)C`: the Potency result in test [1], in [2], in [4], in test [5], in test [10] and in [7] was “inactive” in each case.

On to `COC1=CC(=O)O[C@@H](CCc2ccccc2)C1`, for which the Potency entry in test [8], in [2], in [9], in [4], in test [5] and in test [10] was “inactive” each time. The Potency result in test [3], in [6] and in [7] was “inactive” each time.

Consider `CN1C(=O)NC(=O)C(C)(C2=CCCCC2)C1=O` (stereo not given), for which the Potency entry in test [8], in test [2], in [9], in test [4], in test [5] and in test [10] was “inactive” throughout. Besides, the Potency result in test [3], in test [6] and in test [7] was “inactive” throughout.

As for `CC(Cl)C(C)Cl` (stereo not given), the Potency result in [8], in test [2], in test [9], in test [4], in test [5] and in [10] was “inactive” throughout. Besides, the Potency result in test [3], in test [6] and in test [7] was “inactive” each time.

As to `CC1Sc2c(C(=O)O)c(=O)c3cc(F)c(N4CCNCC4)cc3n21` (stereo not given), the Potency entry in test [8], in test [2], in [9], in test [4], in test [5] and in test [10] was “inactive” each time. In addition, the Potency result in test [3], in test [6] and in test [7] was “inactive” each time.

With `CCCCCCC#N`, the Potency result in test [8], in test [2], in test [9], in [4], in test [5] and in [10] was “inactive” throughout. For the same molecule, the Potency entry in test [3], in test [6] and in test [7] was “inactive” throughout.

For `C=CC(=O)OCC(C)O` (stereo not given), the Potency entry in test [8], in test [2], in [9], in test [4], in test [5] and in test [10] was “inactive” each time. For the same molecule, the Potency entry in [3], in [6] and in test [7] was “inactive” in each case.

With `COc1nn(CSP(=S)(OC)OC)c(=O)s1`, the Potency entry in [1], in [2], in test [4], in test [5], in [10] and in test [3] was “inactive” throughout. In addition, the Potency result in test [6] and in test [7] was “inactive” throughout.

With `O=C1C(Cl)C(CCl)CN1c1cccc(C(F)(F)F)c1` (stereo not given), the Potency entry in test [8], in test [2], in test [9], in [4], in test [5] and in test [6] was “inactive” in each case. Also, the Potency entry in test [7] is “inactive”. Further, the Potency in [10] and in [3] was 24.5 µM (active) each time.
